Measured values: PubChem BioAssay (NCATS)
Records with an inconclusive call do not appear. Activity calls are given as the source filed them. Unless noted, calls follow the shape of the dose curve; as a rule, active = well fitted curve in the direction sought with a large enough effect; inconclusive = small, poorly fitted or top-dose-only effect, or another doubt; inactive = no such curve, though single readings can be large; an effect the other way counts as inactive or inconclusive.

Columns and labels:
[1] = biological target: Cytochrome P450 1A2 (Homo sapiens) (UniProt P05177); experiment: p450-cyp1a2 (AID 410; calls by dose curve)
Sequence of Cytochrome P450 1A2 (Homo sapiens) (P05177 whole entry, looked up): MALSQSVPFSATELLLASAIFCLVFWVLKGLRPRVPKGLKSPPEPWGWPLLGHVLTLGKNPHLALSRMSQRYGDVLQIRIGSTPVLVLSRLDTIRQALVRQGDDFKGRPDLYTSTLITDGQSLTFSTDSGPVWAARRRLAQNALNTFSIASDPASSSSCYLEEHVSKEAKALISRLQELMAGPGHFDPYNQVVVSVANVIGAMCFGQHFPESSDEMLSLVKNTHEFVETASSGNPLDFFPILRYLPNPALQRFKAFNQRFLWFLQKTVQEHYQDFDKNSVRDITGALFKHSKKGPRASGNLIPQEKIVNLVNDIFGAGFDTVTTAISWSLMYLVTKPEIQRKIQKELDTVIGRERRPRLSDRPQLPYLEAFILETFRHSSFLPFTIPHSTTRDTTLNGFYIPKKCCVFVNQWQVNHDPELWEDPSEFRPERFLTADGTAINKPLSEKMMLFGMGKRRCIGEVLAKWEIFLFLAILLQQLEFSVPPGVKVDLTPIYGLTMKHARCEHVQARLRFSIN
How it was run: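 O-Demethylation of luciferin 6' methyl ether by human CYP1A2 is monitored as luciferase luminescence. Substrate sits at Km (100uM); enzyme is 20nM. Values are scaled to 57 uM furafylline as maximal inhibition.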

[2] = biological target: Mitogen-activated protein kinase 10 (Mus musculus) (UniProt Q61831); experiment: JNK3 AlphaScreen Assay (AID 530; active = well fitted curve in either direction with a large enough effect, not every such curve was filed as active;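 also: kinase came from lysate of stimulated human HepG2 cells; signal reports phosphorylation of biotinylated GST-cJun 1-79 at Ser73 with 10 µM ATP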)
How it was run: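 Activity was read by AlphaScreen after JNK3-containing HepG2 lysate (cytokine pre-activated) phosphorylated biotinylated GST-cJun with 10 uM ATP at room temperature. Phospho-Ser73 cJun antibody with Protein-A acceptor beads provided detection.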

[3] = biological target: 3',5'-cyclic-AMP phosphodiesterase 4B (Homo sapiens) (UniProt Q07343); experiment: qHTS Assay for Inhibitors of PDE-IV (AID 607; active = well fitted activation curve with a large enough effect in the main read-out, with a control signal flat, not every such curve was filed as active)
Sequence of 3',5'-cyclic-AMP phosphodiesterase 4B (Homo sapiens) (Q07343 whole entry, looked up): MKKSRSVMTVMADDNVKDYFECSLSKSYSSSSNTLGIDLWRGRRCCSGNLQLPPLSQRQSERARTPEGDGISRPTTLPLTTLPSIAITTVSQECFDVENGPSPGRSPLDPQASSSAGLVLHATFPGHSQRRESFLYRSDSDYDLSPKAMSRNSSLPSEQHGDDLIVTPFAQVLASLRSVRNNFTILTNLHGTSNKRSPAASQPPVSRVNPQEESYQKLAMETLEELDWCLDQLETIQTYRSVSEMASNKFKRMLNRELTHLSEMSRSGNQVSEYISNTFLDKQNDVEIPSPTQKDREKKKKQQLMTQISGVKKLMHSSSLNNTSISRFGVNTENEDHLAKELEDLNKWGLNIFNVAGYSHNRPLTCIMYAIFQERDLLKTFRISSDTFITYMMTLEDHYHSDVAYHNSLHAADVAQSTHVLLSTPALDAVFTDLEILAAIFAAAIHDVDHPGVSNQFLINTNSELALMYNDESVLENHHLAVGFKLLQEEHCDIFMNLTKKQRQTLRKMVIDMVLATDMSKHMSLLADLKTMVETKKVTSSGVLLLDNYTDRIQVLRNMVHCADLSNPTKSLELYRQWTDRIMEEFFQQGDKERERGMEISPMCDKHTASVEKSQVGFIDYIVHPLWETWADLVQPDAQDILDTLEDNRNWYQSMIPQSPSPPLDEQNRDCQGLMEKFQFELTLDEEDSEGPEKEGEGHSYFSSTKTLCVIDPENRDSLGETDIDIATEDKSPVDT
How it was run: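 Cell-based read-out of cAMP via a modified cyclic nucleotide-gated channel and membrane potential dye (535/590 nm) in HEK293 cells expressing PDE4 endogenously. Compounds tested up to 22.9 uM final; 100 uM RO 20-1724 reference.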

[4] = biological target: alpha-glucosidase (Oryza sativa, rice) (UniProt Q653V4); experiment: Counterscreen for Glucocerebrosidase Inhibitors: qHTS Assay for Rice alpha-Glucosidase at pH 5.0 (AID 997)
How it was run: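 Endpoint fluorogenic assay at pH 5.0: compounds (0.7 nM to 77 uM) titrated against 4 nM rice enzyme and 400 uM 4-MU-alpha-glucoside for 20 min at room temperature; NaOH/glycine stop, read ex 365/em 440 nm, Hill-fitted AC50.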

[5] = S16 Schwann cell PMP22 intronic element beta-lactamase assay (AID 624044; calls by dose curve; also: nearly all actives have a fitted effect of over 15% in size); details: S16 rat Schwann cells, PMP22 element beta-lactamase FRET, 24 h; ratio activity, negative = inhibition: at 38.3 µM (top of the series)
How it was run: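 Beta-lactamase reporter under a PMP22 intronic regulatory element in stable S16 rat Schwann cells; 24 h compound exposure. 460 nm blue signal normalized between DMSO (0%) and potassium clavulanate, with 535 nm FRET tracking viability; curves classed by r2 and response.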

[6] = test system: 3D7; experiment: qHTS profiling for inhibitors of Plasmodium falciparum proliferation (AID 504749); also: nearly all actives have a fitted effect of over 60% in size; also: potency is read from the fitted curve at half-maximal effect; details: P. falciparum in erythrocytes, SYBR Green DNA, 72 h; series mostly up to 28.7 µM
How it was run: (§1)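 Each compound contacts P. falciparum-infected red blood cells for 72 h at 37 C; lysis buffer (Tris, EDTA, saponin, Triton X, SYBR Green I) is added and fluorescence measured next morning; values normalized to controls.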

[7] = test system: 7G8; experiment: as above; details: P. falciparum in erythrocytes, SYBR Green DNA, 72 h; series mostly up to 28.7 µM
How it was run: as §1

[8] = test system: AA1029; experiment: as above; details: P. falciparum in erythrocytes, SYBR Green DNA, 72 h; series mostly up to 28.7 µM
How it was run: as §1

[9] = test system: AS120; experiment: as above; details: P. falciparum in erythrocytes, SYBR Green DNA, 72 h; series mostly up to 28.7 µM
How it was run: as §1

[10] = test system: ATS189; experiment: as above; details: P. falciparum in erythrocytes, SYBR Green DNA, 72 h; series mostly up to 28.7 µM
How it was run: as §1

[11] = test system: ATS95; experiment: as above; details: P. falciparum in erythrocytes, SYBR Green DNA, 72 h; series mostly up to 28.7 µM
How it was run: as §1

[12] = test system: C2A; experiment: as above; details: P. falciparum in erythrocytes, SYBR Green DNA, 72 h; series mostly up to 28.7 µM
How it was run: as §1

[13] = test system: CP185; experiment: as above; details: P. falciparum in erythrocytes, SYBR Green DNA, 72 h; series mostly up to 28.7 µM
How it was run: as §1

[14] = test system: CP191; experiment: as above; details: P. falciparum in erythrocytes, SYBR Green DNA, 72 h; series mostly up to 28.7 µM
How it was run: as §1

[15] = test system: CP192; experiment: as above; details: P. falciparum in erythrocytes, SYBR Green DNA, 72 h; series mostly up to 28.7 µM
How it was run: as §1

[16] = test system: CP194; experiment: as above; details: P. falciparum in erythrocytes, SYBR Green DNA, 72 h; series mostly up to 28.7 µM
How it was run: as §1

[17] = test system: CP201; experiment: as above; details: P. falciparum in erythrocytes, SYBR Green DNA, 72 h; series mostly up to 28.7 µM
How it was run: as §1

[18] = test system: CP203; experiment: as above; details: P. falciparum in erythrocytes, SYBR Green DNA, 72 h; series mostly up to 28.7 µM
How it was run: as §1

[19] = test system: CP211; experiment: as above; details: P. falciparum in erythrocytes, SYBR Green DNA, 72 h; series mostly up to 28.7 µM
How it was run: as §1

[20] = test system: CP215; experiment: as above; details: P. falciparum in erythrocytes, SYBR Green DNA, 72 h; series mostly up to 28.7 µM
How it was run: as §1

[21] = test system: CP217; experiment: as above; details: P. falciparum in erythrocytes, SYBR Green DNA, 72 h; series mostly up to 28.7 µM
How it was run: as §1

[22] = test system: CP237; experiment: as above; details: P. falciparum in erythrocytes, SYBR Green DNA, 72 h; series mostly up to 28.7 µM
How it was run: as §1

[23] = test system: CP238; experiment: as above; details: P. falciparum in erythrocytes, SYBR Green DNA, 72 h; series mostly up to 28.7 µM
How it was run: as §1

[24] = test system: CP247; experiment: as above; details: P. falciparum in erythrocytes, SYBR Green DNA, 72 h; series mostly up to 28.7 µM
How it was run: as §1

[25] = test system: CP250; experiment: as above; details: P. falciparum in erythrocytes, SYBR Green DNA, 72 h; series mostly up to 28.7 µM
How it was run: as §1

[26] = test system: CP252; experiment: as above; details: P. falciparum in erythrocytes, SYBR Green DNA, 72 h; series mostly up to 28.7 µM
How it was run: as §1

[27] = test system: CP256; experiment: as above; details: P. falciparum in erythrocytes, SYBR Green DNA, 72 h; series mostly up to 28.7 µM
How it was run: as §1

[28] = test system: CP260; experiment: as above; details: P. falciparum in erythrocytes, SYBR Green DNA, 72 h; series mostly up to 28.7 µM
How it was run: as §1

[29] = test system: CP262; experiment: as above; details: P. falciparum in erythrocytes, SYBR Green DNA, 72 h; series mostly up to 28.7 µM
How it was run: as §1

Measured: Potency

C/C=C\C[C@H](C)[C@H](O)[C@H]1C(=O)N[C@@H](CC)C(=O)N(C)CC(=O)N(C)[C@@H](CC(C)C)C(=O)N[C@@H](C(C)C)C(=O)N(C)[C@@H](CC(C)C)C(=O)N[C@@H](C)C(=O)N[C@@H](C)C(=O)N(C)[C@@H](CC(C)C)C(=O)N(C)[C@@H](CC(C)C)C(=O)N(C)[C@@H](C(C)C)C(=O)N1C
active: [6] 3.98 µM | [7] 8.91 µM | [8] 2.82 µM | [9] 3.98 µM | [11] 3.55 µM | [12] 3.55 µM | [13] 3.55 µM | [14] 3.16 µM | [15] 6.75 µM | [16] 8.49 µM | [17] 6.75 µM | [18] 13.5 µM | [19] 6.75 µM | [20] 7.57 µM | [21] 3.16 µM | [22] 4.47 µM | [23] 3.55 µM | [24] 3.55 µM | [25] 3.55 µM | [26] 3.55 µM | [27] 3.16 µM | [28] 2.82 µM | [29] 3.79 µM
inactive: [1] | [2] | [3] | [4] | [5] | [10]
